# MEKK2 mut-MEK5 – signal of MEK5 binding to mutant human MEKK2 PB1 domain; AID 1530; 290,000 compounds, 0.35% hits; bead flow cytometry, Alexa488-MEK5 binding to MEKK2 mutant; percent response, % at 10 µM; in the data active = percent response above about 24%, passing the limit was not always enough
# MEKK2 WT-MEK5 – raises or lowers MEK5 binding to wildtype human MEKK2 PB1 domain | AID 1531 | binding response (% of control), % at 10 µM | bead flow cytometry, Alexa488-MEK5 binding to MEKK2 WT; actives lie on both sides | Q9Y2U5 | 290,000 compounds, 1.1% hits; in the data active = binding response below about 67% or above about 130%
# UBC13 polyUb – blocks human UBC13 polyubiquitin chain formation; TR-FRET; inhibition, % at 20 µM; 330,000 compounds, 0.47% hits; in the data active = inhibition above about 45%, passing the limit was not always enough
# MEKK3 PB1 HTS – modulators (inhibitors or enhancers) of MEK5 binding to human MEKK3 PB1 domain; Q99759; bead-based flow cytometry, Alexa488-MEK5 binding to MEKK3; actives lie on both sides; 0 = blocked by unlabeled MEK5, 100 = vehicle; binding response (% of control), % at 10 µM; 290,000 compounds, 1.4% hits; AID 1529;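 active = binding response more than 3 SD above or below the average of its plate-row segment, actives on both sides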;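 note: Alexa488 bead fluorescence after subtracting the streptavidin-only scavenger bead signal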
# Target sequence (Q99759 whole entry, looked up, the tested form may be a part): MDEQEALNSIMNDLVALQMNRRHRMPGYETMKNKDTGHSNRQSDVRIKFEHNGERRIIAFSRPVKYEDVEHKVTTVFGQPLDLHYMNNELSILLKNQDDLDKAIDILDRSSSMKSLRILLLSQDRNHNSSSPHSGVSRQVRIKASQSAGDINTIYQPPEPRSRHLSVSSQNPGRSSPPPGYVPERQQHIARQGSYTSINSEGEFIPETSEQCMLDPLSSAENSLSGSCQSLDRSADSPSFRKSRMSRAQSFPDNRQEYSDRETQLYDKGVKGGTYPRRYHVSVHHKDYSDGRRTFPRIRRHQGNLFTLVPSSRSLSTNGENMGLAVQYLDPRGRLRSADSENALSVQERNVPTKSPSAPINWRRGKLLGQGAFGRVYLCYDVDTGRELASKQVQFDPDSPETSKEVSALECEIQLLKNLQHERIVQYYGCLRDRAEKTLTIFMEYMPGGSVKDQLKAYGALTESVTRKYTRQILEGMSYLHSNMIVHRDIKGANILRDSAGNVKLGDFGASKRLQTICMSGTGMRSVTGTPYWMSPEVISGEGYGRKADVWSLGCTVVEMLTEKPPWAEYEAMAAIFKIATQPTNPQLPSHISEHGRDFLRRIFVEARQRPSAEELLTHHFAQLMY
# MEKK2wt confirm – raises or lowers MEK5 binding to wildtype human MEKK2, retest; shares compounds with MEKK3 PB1 HTS; bead flow cytometry, Alexa488-MEK5 binding to MEKK2 WT; actives lie on both sides; binding response (% of control), % at 10 µM; 5,900 compounds, 2.4% hits; AID 1892; in the data active = binding response below about 16% or above about 210%; inactive = in between
# MEKK2mut-MEK5 – signal of MEK5 binding to mutant human MEKK2, retest; shares compounds with MEKK3 PB1 HTS; bead flow cytometry, Alexa488-MEK5 binding to MEKK2 mutant; percent response, % at 10 µM; 5,900 compounds, 2% hits; in the data active = percent response mostly above about 71%, no sharp cut-off; inactive = mostly below about 38%;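 note: higher means compound restores mutant binding toward wildtype level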
# MEKK3 confirm – confirmation of inhibitors of MEK5 binding to human MEKK3; shares compounds with MEKK3 PB1 HTS; bead flow cytometry, Alexa488-MEK5 binding to MEKK3; active compounds read low; binding response (% of control), % at 10 µM; 5,900 compounds, 1.8% hits;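 active = binding response below 72% of control, or above a set upper limit, though filed actives all read lower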;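 note: 100% = DMSO only wells and 0% = binding blocked by excess unlabeled MEK5; lower values mean stronger disruption of MEK5 binding to MEKK3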
# Active calls of the source: *; nt = no result shown; [ ] = another dose, or the depositor's remark. Hits are enriched below; roughly 2.3% of the tested compounds scored in any of these assays.
SMILES,MEKK2 mut-MEK5,MEKK2 WT-MEK5,UBC13 polyUb,MEKK3 PB1 HTS,MEKK2wt confirm,MEKK2mut-MEK5,MEKK3 confirm
Cc1ccc(NC(=O)C2CCN(C(=O)c3ccc(F)cc3)CC2)nc1,nt,nt,0,nt,nt,nt,nt
Cn1c(NCC(O)c2ccccc2)nc2c1c(=O)n(Cc1ccc(Cl)cc1)c(=O)n2C (configuration not stated),-11,89,8,78*[inhibitor],110,5,110
O=C(CCn1c(=S)oc2ccccc21)Nc1ccccc1Br,2,106,5,105,nt,nt,nt
Cc1ccc(C(C(=O)NC2CCCC2)N(Cc2cccs2)C(=O)CNC(=O)c2cccs2)o1 (configuration not stated),4,103,-5,92,nt,nt,nt
COc1ccc(CNC(=O)COC(=O)C(CCSC)NC(=O)c2ccco2)cc1OC (configuration not stated),nt,nt,2,nt,nt,nt,nt
CC1COc2c(N3CCN(C)CC3)c(F)cc3c(=O)c(C(=O)O)cn1c23 (configuration not stated),4,112,21,108,nt,nt,nt
COc1cc(NC(=O)COC(=O)c2ccc(C)c(S(=O)(=O)N3CCCCC3)c2)c(C)cc1[N+](=O)[O-],0,108,-2,146*,105,1,102
CCOC(=O)NN1C(=O)c2ccccc2NC1c1cccs1 (configuration not stated),3,100,17,99,nt,nt,nt
COc1ccc(-n2cc(CNCC3CCOCC3)c(-c3cccc(F)c3)n2)cc1,0,122,15,110,nt,nt,nt
CCNc1nc(NC(C)(C)C)nc(Oc2ccc(=O)n(-c3ccccc3)n2)n1,4,105,-3,103,nt,nt,nt
O=C(Cn1c(COc2ccc(Cl)cc2)nc2ccccc21)NCC(F)(F)F,29,118,-7,108,nt,nt,nt
Cc1c(Cl)cnc(NC(=O)CSc2nncs2)c1Cl,0,107,8,144*,106,7,104
COc1cc(S(=O)(=O)n2nc(C)cc2C)c(OC)cc1Cl,-27,-2.0*[inhibitor],-1,2.0*[inhibitor],102,0,99
COc1ccc(Cn2c(-c3ccc(Br)cc3)c[n+]3ccccc23)cc1,36,140*,8,110,118,11,106
CCCN1C(=O)/C(=C\C=C2\N(CC)c3ccccc3C2(C)C)SC1=S,174*,186*,nt,66,82,-14,90
NCC12CC3CC(C1)CC(c1ccc(Br)cc1)(C3)C2,21,153*,40,110,133,22,101
Cc1ccc(Cl)cc1NC(=O)c1ccccc1OCC(=O)Nc1ccc(Cl)cc1,2,116,-14,86,nt,nt,nt
CN(C)CCN(C(=O)c1ccc2c(c1)CCCC2)c1nc2cc3c(cc2s1)OCCO3,4,118,41,102,nt,nt,nt
COc1ccccc1CNC(=O)c1ccc(OCc2c(C)noc2C)c(OC)c1,-42,1.0*[inhibitor],-8,2.0*[inhibitor],105,1,102
N#CC(C#N)=c1ccc2c(c1)N1C(c3ccccc3)=CC(c3ccccc3)C3CCCCC31N=2 (configuration not stated),-33,91,-16,27*[inhibitor],45,-28,61*
CC(=O)N1N=C(c2ccccc2)CC1c1cn(C)c2ccccc12 (configuration not stated),3,113,9,157*,98,4,103
CC(Sc1nncs1)C(=O)Nc1ccc(S(=O)(=O)Nc2ncccn2)cc1 (configuration not stated),nt,nt,15,nt,nt,nt,nt
CCOC(=O)c1c(NC(=O)CSc2nnc3c(n2)[nH]c2ccccc23)sc2c1CCN(C)C2,15,144*,-11,107,137,20,102
COc1ccc(/C=N/Nc2cc(C)nc3ccccc23)cc1,43*,228*,17,112,177,48,111
CCn1c(SCC(=O)N=Nc2c(O)[nH]c3ccccc23)nnc1-c1ccc(C(C)(C)C)cc1,1,111,-4,132*,99,-3,99
SMILES,MEKK2 mut-MEK5,MEKK2 WT-MEK5,UBC13 polyUb,MEKK3 PB1 HTS,MEKK2wt confirm,MEKK2mut-MEK5,MEKK3 confirm
CN(C)CCn1c2c(c(SCC(=O)Nc3ccc4c(c3)OCCO4)nc1=O)CCCC2,nt,nt,10,nt,nt,nt,nt
Cc1cccc(NC(=O)CN(CC2CCCO2)C(=O)c2cc3ccccc3o2)c1C (configuration not stated),nt,nt,-2,nt,nt,nt,nt
CCOc1ccc(/C=C/C(=O)NCCc2ccc(OC)c(OC)c2)cc1,1,109,-5,147*,102,-3,99
COc1ccc(OCC(O)Cn2c(=N)n(CCN3CCCCC3)c3ccccc32)cc1 (configuration not stated),17,127,12,110,nt,nt,nt
COC(=O)C1=C(C)NC(C)=C(C(=O)OCC2CCCO2)C1c1cccc(Br)c1 (configuration not stated),6,104,-3,101,nt,nt,nt
Cc1c(C)n(CC(O)CN2CCCCCC2)c2ccccc12 (configuration not stated),1,110,6,105,nt,nt,nt
COc1ccc(-c2nnn(CC(=O)NCCc3c[nH]c4ccccc34)n2)cc1OC,-7,96,12,97,nt,nt,nt
COc1ccc(CCNc2cc(C)nc3c(-c4ccc(Cl)cc4)cnn23)cc1OC,0,109,18,136*,101,-2,104
CSc1c(CC(=O)NCCCO)n(Cc2ccccc2)c2ccccc12,1,104,-1,99,nt,nt,nt
Cc1c(C(=O)C(=O)N2c3ccc(F)cc3CCC2C)c2ccccc2n1C (configuration not stated),1,108,-3,141*,97,-4,104
CCCn1c(N)c(C(=O)COC(=O)CCNS(=O)(=O)c2ccccc2F)c(=O)[nH]c1=O,nt,nt,-1,nt,nt,nt,nt
C#CCOCCOCCOCCNc1nc(N2CCN(C(=O)[C@H](CCCCN)n3cc(CN)nn3)CC2)nc(N2CCN(C(=O)[C@H](CO)n3cc([C@@H](N)C(C)C)nn3)CC2)n1,nt,nt,6,nt,nt,nt,nt
Cc1cc(N2CCN(C)CC2)ccc1NC(=O)c1cccc(S(=O)(=O)N2CCc3ccccc3C2)c1,5,195*,33,105,126,8,98
COc1ccc(-c2sc(Nc3ccccc3)n[n+]2-c2ccc(F)cc2)c(C)c1C,37*,141*,42,110,120,10,99
C#CCOCCOCCOCCNc1nc(N2CCN(C(=O)[C@H](Cc3cc4ccccc4[nH]3)n3cc([C@@H](N)C(C)CC)nn3)CC2)nc(N2CCN(C(=O)[C@H](CCCCN)n3cc([C@@H](N)CO)nn3)CC2)n1 (some centres not stated),57*,202*,110*,107,204,52,108
CCOC(=O)c1cccnc1NC(=O)c1ccccc1,-2,96,-30,97,nt,nt,nt
Cc1ccc(C)c(NC(=O)C(Sc2nc3ccc(C)cc3[nH]2)c2ccccc2)c1 (configuration not stated),-1,107,1,106,nt,nt,nt
CCC(C(=O)NC1CCCC1)n1nc(C)n2c(cc3occc32)c1=O (configuration not stated),5,103,10,102,nt,nt,nt
COc1ccc(-c2nc(C)sc2CC(=O)O)cc1OC,-9,92,2,96,nt,nt,nt
CCOC(=O)C1CCN(S(=O)(=O)c2ccc(-c3ccccn3)s2)CC1,25,129,-3,130*,99,-3,101
COc1ccc(CCC(=O)Nc2cccc(Cl)c2)cc1,0,107,20,130*,122,10,105

# From PubChem
